According to PubChem BioAssay:

How the values were obtained:
[1] = target: Tumor necrosis factor receptor superfamily member 10B (Homo sapiens) (UniProt O14763); assay: caspase-8 TRAIL sensitization, hit retest, confirmation, cell-based, NB7+caspase-8, with/without TRAIL, luminescence panel (AID 651596); conditions: NB7 neuroblastoma + caspase-8, TRAIL sensitization, luminescence viability, with TRAIL, mean of runs, at 10 µM, stronger effect = higher value
[2] = as above; conditions: NB7 neuroblastoma + caspase-8, without TRAIL, luminescence viability, without TRAIL, mean of runs, at 10 µM

Chain of Tumor necrosis factor receptor superfamily member 10B (Homo sapiens) (O14763 whole entry, looked up): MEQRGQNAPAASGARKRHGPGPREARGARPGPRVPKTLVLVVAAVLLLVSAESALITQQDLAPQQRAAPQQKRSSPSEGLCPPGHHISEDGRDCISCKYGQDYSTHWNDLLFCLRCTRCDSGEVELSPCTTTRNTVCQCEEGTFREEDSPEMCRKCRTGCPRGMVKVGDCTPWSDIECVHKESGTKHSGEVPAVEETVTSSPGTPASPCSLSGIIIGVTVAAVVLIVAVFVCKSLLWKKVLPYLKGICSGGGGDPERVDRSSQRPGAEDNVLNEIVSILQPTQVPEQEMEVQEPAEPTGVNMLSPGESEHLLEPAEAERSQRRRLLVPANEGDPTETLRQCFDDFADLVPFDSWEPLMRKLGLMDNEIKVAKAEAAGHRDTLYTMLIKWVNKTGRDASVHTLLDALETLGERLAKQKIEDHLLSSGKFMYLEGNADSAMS

## Cc1ccc2c(c1)N=C(c1ccccc1)CC(C(Cl)Cl)=N2
[1]
  activity: 29.4%
[2]
  activity: 18%

## CC(C)CC(/C(O)=C(\C#N)c1nc2ccccc2[nH]1)N1C(=O)c2ccccc2C1=O (stereo unspecified)
[1]
  activity: 66.3%
[2]
  activity: 61.7%

## C[n+]1c(-c2ccccc2)cc2c(=Cc3ccccc3)c3ccccc3n21
[1]
  activity: 73.1%
[2]
  activity: 75.4%

## Cc1ccccc1C(=O)O/N=C(\N)c1ccncc1
[1]
  activity: 61.6%
[2]
  activity: 76.3%

## O=C(Cn1ncc(Cl)c(Cl)c1=O)NCC1CCCCC1
[1]
  activity: 98.9%
[2]
  activity: 99.1%

## CN(CCO)c1cc(Sc2nc3ccccc3s2)c2nonc2c1[N+](=O)[O-]
[1]
  activity: 18.5%
[2]
  activity: 91.7%

## Cc1ccc(-c2cn3c(=O)cc(C)[nH]c3n2)cc1
[1]
  activity: 80.5%
[2]
  activity: 79.5%

## CCN1CCN(c2ccc(S(=O)(=O)N3CCCCC3)cc2NC(=O)c2ccc([N+](=O)[O-])s2)CC1
[1]
  activity: 49.6%
[2]
  activity: 54.1%

## COc1cccc(/C=C2\CCc3ccccc3C2=O)c1
[1]
  activity: 83.4%
[2]
  activity: 78.5%

## CCOC(=O)c1sc2nc(-c3ccccc3)ccc2c1N
[1]
  activity: 76.1%
[2]
  activity: 66.1%

## Cc1c(C(=O)Nc2cccc([N+](=O)[O-])c2)csc1-c1ccccc1
[1]
  activity: 56.5%
[2]
  activity: 48.1%

## Cc1cccc(NC(=S)NNC(=O)c2ccc3c(c2)OCO3)c1
[1]
  activity: 39.1%
[2]
  activity: 49.8%

## CN(NC(=O)c1cccc(Cl)c1)c1nc(-c2ccccc2)nnc1C(F)(F)F
[1]
  activity: 75.1%
[2]
  activity: 39.9%

## COc1cc2sc3ccc(C#CC4(O)CCCCC4)cc3c(=O)c2cc1OC
[1]
  activity: 71.4%
[2]
  activity: 71.4%

## CC(C)OC(=O)c1sc2nc(-c3ccccc3)ccc2c1N
[1]
  activity: 58.5%
[2]
  activity: 60.3%

## COc1ccccc1-c1cc(C(=O)NC2CCN(C)CC2)c2ccc(Cl)c(C)c2n1
[1]
  activity: 89.2%
[2]
  activity: 86%

## O=c1c2c(nc3cc(-c4ccc(F)cc4)[nH]n13)CCCC2
[1]
  activity: 71.5%
[2]
  activity: 68.3%

## O=C(CCN1C(=O)NC2(CCCC2)C1=O)Nc1ccc(-c2nc3ccccc3s2)cc1
[1]
  activity: 52.2%
[2]
  activity: 44.5%

## O=C(Nc1c(Cl)cc2c(c1Cl)Cc1cc([N+](=O)[O-])ccc1-2)C(Cl)Cl
[1]
  activity: 89.3%
[2]
  activity: 94.9%

## O=C(CSc1nc2ccccc2c(=O)[nH]1)Nc1ccc([N+](=O)[O-])cc1
[1]
  activity: 35.1%
[2]
  activity: 31.3%

## C=CCN(CC=C)c1cnn(-c2nc3ccccc3[nH]2)c(=O)c1Cl
[1]
  activity: 69.6%
[2]
  activity: 59.7%

## CCn1nnc(NC(=O)c2ccc(C(C)(C)C)cc2)n1
[1]
  activity: 69.1%
[2]
  activity: 75.2%

## O=C(Nc1nc2ccccc2[nH]1)c1ccc(F)cc1
[1]
  activity: 90.8%
[2]
  activity: 91%

## c1cc(-c2cc3cc(N4CCOCC4)ccc3o2)cs1
[1]
  activity: 77.3%
[2]
  activity: 67.4%

## CCCCCCCCCCCCCCCC[n+]1ccc(C(N)=O)cc1
[1]
  activity: 92.1%
[2]
  activity: 88.5%

## Cc1ccc(CSc2nnc(-c3cccnc3)o2)cc1
[1]
  activity: 43.5%
[2]
  activity: 45.6%

## O=C(Nc1nsc(-c2ccccc2)n1)c1cccs1
[1]
  activity: 56.6%
[2]
  activity: 56%

## Cc1cccc(-c2noc(-c3csc([C@@H]4C[C@H](O)[C@@H](CO)O4)n3)n2)c1
[1]
  activity: 36.7%
[2]
  activity: 29.3%

## Cc1ccc(NC(=O)c2ccc(C)cc2)cc1
[1]
  activity: 64.9%
[2]
  activity: 63.8%

## Cc1cc(C)c2c(N)c(C(=O)Nc3nccs3)sc2n1
[1]
  activity: 89.5%
[2]
  activity: 87.2%

## CC[C@]12c3[nH]c4ccc(Cl)cc4c3CCN1C(=O)[C@@H](CC(=O)NCc1cccc(C(F)(F)F)c1)C[C@@H]2C(=O)N1CCN(C(=O)c2ccco2)CC1
[1]
  activity: 71%
[2]
  activity: 68.7%

## O=C(CCl)Nc1ncc(S(=O)(=O)c2ccc([N+](=O)[O-])cc2)s1
[1]
  activity: 95.9%
[2]
  activity: 92.3%

## O=C(CN1CCN(S(=O)(=O)c2ccc(F)cc2)CC1)Nc1ccc(Cl)c(C(F)(F)F)c1
[1]
  activity: 24.1%
[2]
  activity: 31.8%

## C=C1C(=O)OC2C=C(CO)C3OC3C3OC3(C)CC(OC(=O)/C(=C/C)COC(C)=O)C12 (stereo unspecified)
[1]
  activity: 70.1%
[2]
  activity: 81%

## O=c1/c(=C/c2ccccn2)sc2nc3ccccc3n12
[1]
  activity: 60%
[2]
  activity: 14.9%

## O=C(CCl)N1CCCC1c1ccc2c(c1)OCCO2 (stereo unspecified)
[1]
  activity: 95.6%
[2]
  activity: 97.8%

## CCc1nnc(NC(=O)c2nc(S(=O)(=O)Cc3ccccc3)ncc2Cl)s1
[1]
  activity: 95.4%
[2]
  activity: 74.3%

## Cc1ccc(NC(=S)c2nc3ccccc3[nH]2)cc1
[1]
  activity: 74.3%
[2]
  activity: 69.7%

## Cc1ccc(NC(=O)c2ccc3nsnc3c2)c(Cl)c1
[1]
  activity: 60.6%
[2]
  activity: 58.2%

## CC1(C)N=C(N)N=C(N)N1c1cccc(C#N)c1
[1]
  activity: 81.8%
[2]
  activity: 86.1%

## Cc1ccc2nc(-c3ccc(NC(=O)CCS(=O)(=O)c4ccccc4)cc3)sc2c1
[1]
  activity: 87.5%
[2]
  activity: 86.9%

## O=C(Nc1ccccn1)c1sc2cccc(F)c2c1Cl
[1]
  activity: 82.7%
[2]
  activity: 76.6%

## Cc1ccc(C(=O)Nc2ccc3ncccc3c2)cc1
[1]
  activity: 93.4%
[2]
  activity: 92.9%
